Screening results from PubChem BioAssay.
Rows were chosen to be rich in hits. Some 3.4% of all compounds tested hit in one or more screens of this group.
ADAM17 inh = inhibitors of human ADAM17. P78536. recombinant ADAM17, EDANS/DABCYL FRET peptide cleavage. inhibition, % at 6.95 µM. 0.83% of 370,000 active. AID 720648;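 active = inhibition above the mean of compounds lying between control limits plus 3 SD, set per campaign, cut at about 8.5% in these data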
sPLA2-III inh = Inhibits HGIII-sPLA2 liposome hydrolysis, primary screen. Q9NZ20. QFRET BODIPY PC-A2 liposome hydrolysis, fluorescence. inhibition, % at 12.2 µM. 0.56% of 370,000 active;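 active = inhibition above mean plus 3 SD of compounds lying within the high and low control bounds, cut at about 19% in these data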
PLCb3 inh = inhibitors of human phospholipase C beta3. 0.18% of 370,000 active. Q01970. Purified PLC-beta3, fluorogenic substrate, fluorescence. inhibition, % at 12.2 µM
ADAM10 inh = inhibits human ADAM10; O14672; inhibition, % at 7 µM; AID 720582; recombinant ADAM10, EDANS/DABCYL FRET peptide cleavage, 3 h; 0.62% of 370,000 active;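 active = inhibition above a per-campaign cutoff equal to the mean of compounds falling between control-based bounds plus 3 SD, cut at about 20% in these data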
PLC-gamma1 inh = PLC-gamma1 (human) inhibition, primary screen; P19174; purified PLC-gamma1, fluorogenic substrate, fluorescence; inhibition, % at 12.2 µM; 0.84% of 370,000 active; AID 720700; in the data active = inhibition above about 9.5%
KLK7 zymogen act = activators of human kallikrein-7 zymogen; P49862; purified proKLK7, EDANS-DABCYL substrate fluorescence; 100% is mature enzyme control, 0% vehicle; activation, % at 7 µM; 0.9% of 370,000 active; AID 652039;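 active = activation above the mean of all tested compounds plus 3 SD, computed per campaign excluding outliers beyond control limits, cut at about 13% in these data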
PLCg1 ctr = PLC-gamma1 inhibition, counter-screen for PLC-beta3 hits; inhibition, % at 12.3 µM; shares compounds with PLC-gamma1 inh; 3.1% of 3,300 active; AID 743258; purified PLC-gamma1, fluorogenic substrate, fluorescence; in the data active = inhibition above about 9.5%
PLCb3 confirm = confirmation of human PLC-beta3 inhibitors; 1% of 3,300 active; inhibition, % at 12.3 µM; shares compounds with PLC-gamma1 inh; purified PLC-beta3, fluorogenic substrate fluorescence
Numbers stand for hits; . = inactive; / = no result shown. Cut-off read from the data, not from the text of the source, unless noted: active = inhibition above about 11%; inactive = the rest.

SMILES	ADAM17 inh	sPLA2-III inh	PLCb3 inh	ADAM10 inh	PLC-gamma1 inh	KLK7 zymogen act	PLCg1 ctr	PLCb3 confirm
COc1cccc(NC(=O)CN(c2ccc(C)cc2)S(=O)(=O)c2c(C)nn(C)c2C)c1	.	.	12	.	.	.	.	.
CCCOc1ccc2c(CC)cc(=O)oc2c1C	.	.	.	.	.	.	/	/
CC(=O)c1c(C)[nH]c(C(=O)Nc2cccc(C#N)c2)c1C	.	.	.	.	9.8	.	.	.
CC(C)C1COC(c2cccn2Cc2ccccc2Cl)=N1 (configuration not stated)	.	.	.	.	.	.	/	/
CC(=O)Nc1nc2ncccn2c1-c1ccccc1	.	.	.	.	.	.	/	/
Nc1[nH]c(C(=O)c2ccc(Br)cc2)c(-c2c(F)cccc2F)c1C(=O)NCCc1c[nH]c2ccccc12	.	.	.	.	.	.	/	/
CCn1cc(S(=O)(=O)CC(=O)Nc2cccc(C)c2)c2ccccc21	.	.	.	.	.	.	/	/
Cc1ccc(S(=O)(=O)N2CCOCC2)cc1NC(=O)c1cc2ccccc2oc1=O	.	.	.	.	10.3	.	.	.
COc1ccc(CNCC(O)COc2ccc(C(C)(C)c3ccccc3)cc2)cc1 (configuration not stated)	.	.	.	.	10.9	.	.	.
N[C@H]1CC[C@@H]2SC[C@@H](C(=O)O)N2C1=O	.	.	.	.	.	.	/	/
CCOC(=O)c1sc(NC(=S)NC(=O)c2ccc(OC)cc2)nc1C	.	.	.	.	.	.	/	/
CCCCCCC(=O)NC1CCCCN(Cc2cccc(Cl)c2)C1=O (configuration not stated)	.	.	.	.	.	.	/	/
O=C(/C=C/c1ccco1)NC(=S)Nc1cccc(C(=O)O)c1	.	.	.	.	19.0	.	19.2	.
CCC/C(O)=C1\C(=O)CC(C)(C)CC1=Nc1ccc(OC)cc1	.	.	.	.	.	.	/	/
O=C(Nc1ccc2c(c1)OCCO2)c1cc(-n2cnnc2)ccc1Cl	.	.	.	.	11	.	.	.
CC1(C)Cc2nc(Cl)c(C(N)=O)cc2CO1	.	.	.	.	10.2	.	.	.
CCOc1ccc(NC(=O)/C=C/c2ccccc2)c([N+](=O)[O-])c1	.	.	.	.	.	.	/	/
COc1cccc(C(=O)NNC(=O)CCN2CCN(c3ccccc3)CC2)c1	.	.	13	.	.	.	.	.
COc1ccccc1CNC(=O)CCc1ccccc1	.	.	.	.	10.3	.	.	.
COc1cccc(CCNS(=O)(=O)c2c(C)n[nH]c2C)c1	.	.	.	.	.	.	/	/
CC(C)N1CCCCC(NC(=O)c2cccs2)C1=O (configuration not stated)	.	.	.	.	.	.	/	/
S=C(NCCCc1cnc[nH]1)NCCCN(Cc1ccc(Cl)cc1)c1ccc(Br)cn1	.	.	.	.	10.8	.	.	.
CN(C)/C=C1/N=C(c2ccccc2)OC1=O	.	.	.	.	10.1	.	.	.
N#Cc1ccc(/C=C2\CC3(OC(=O)c4ccc(F)cc4)CCCN2C3)cc1 (configuration not stated)	.	.	.	.	.	.	/	/
COc1ccc(OC)c(S(=O)(=O)N2CCC(C(=O)NCc3cccs3)CC2)c1	.	.	.	.	.	.	/	/
CN(CC#CC1=CCCCC1)/C(N)=N/C(=O)OCc1ccccc1	.	.	.	.	.	.	/	/
O=[N+]([O-])c1ccccc1C=Nn1c(-c2cc(-c3ccccc3)n[nH]2)n[nH]c1=S	.	.	.	.	.	.	/	/
